Inconclusive results are not listed. Active and inactive are the calls of the source. Calls come from the whole dose curve; as a rule, active = well fitted inhibition curve with a large enough effect; inconclusive = small, poorly fitted or top-dose-only effect; inactive = flat fitted curve, though single readings scatter.
These molecules were tested on CRL-7250 (assay: qHTS assay to identify novel small-molecules to repurpose for Merkel cell carcinoma treatment (AID 1296009; note: nearly all actives have a fitted effect of over 60% in size)). Details: MCC and control cell lines, CellTiter-Glo viability, 72 h; at 44.8 µM (top of the series) unless noted.
In short: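 72 hr, 37 degree celsius; NPC 8-pt / MIPE 11-pt dose response; compound pinned in DMSO; CellTiter-Glo, 10 min RT, luminescence; normalized to no-cell and DMSO controls.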

How did the outcome turn out when `CCOC(=O)/C=C(C)/C=C/C=C(C)/C=C/c1c(C)cc(OC)c(C)c1C` was run?
Its outcome is “inactive”.

For `Cc1ccc2ccc(Cl)cc2n1`, which outcome is on record?
Its outcome is “inactive”.

`O=c1cc(O)c(Cl)c[nH]1` was tested. Which outcome did it give?
The outcome was “inactive”.

`COc1cc2c(Nc3ccc(Br)cc3F)ncnc2cc1OCC1CCN(C)CC1` was tested. Which outcome did it give?
The outcome was “inactive”.

For `NC1CCN(c2nc3c(cc2F)c(=O)c(C(=O)O)cn3-c2ccc(F)cc2F)C1` (stereo unspecified), which outcome is on record?
Its outcome is “inactive”.

`Cc1nc(-c2ccc(Cl)cc2)oc1COC(C)(C)C(=O)O` was tested. Which outcome did it give?
Its outcome is “inactive”.

`CCOc1ncc(F)c(=O)[nH]1` was tested. Which outcome did it give?
Its outcome is “inactive”.

Which outcome does the source give for `Cc1cc(O)c2c(O)c3c(O)cccc3cc2c1` here?
The outcome was “inactive”.

`NC(=O)NC1N=C([O][Al])NC1=O` (stereo unspecified) was tested. Which outcome did it give?
Its outcome is “inactive”.

`Nc1nc2ccc(OC(F)(F)F)cc2s1` was tested. Which outcome did it give?
Its outcome is “inactive”.

How did the outcome turn out when `CC(C(=O)O)c1ccc2c(c1)CC(=O)c1ccccc1S2` (stereo unspecified) was run?
Its outcome is “inactive”.

With `OCc1ccc(Cl)cc1Cl` as the molecule, how does the outcome read?
Its outcome is “inactive”.

How did the outcome turn out when `NC(=O)N1c2ccccc2C=Cc2ccccc21` was run?
Its outcome is “inactive”.

Which outcome does the source give for `O=C(O)Cc1ccc(OCCNC[C@H](O)c2ccccc2)cc1` here?
The outcome was “inactive”.

For `Nc1ccn([C@@H]2O[C@H](CO)[C@@H](O)C2O)c(=O)n1` (stereo partly specified), which outcome is on record?
Its outcome is “inactive”.

For `CCN(CC)C(C)CN1c2ccccc2Sc2ccccc21` (stereo unspecified), which outcome is on record?
Its outcome is “inactive”.

For `Cc1onc(-c2c(Cl)cccc2Cl)c1C(=O)Cl`, which outcome is on record?
Its outcome is “inactive”.

For `CN=C(NC#N)NCCSCc1nc[nH]c1C`, which outcome is on record?
Its outcome is “inactive”.

With `Cn1c(=O)c2[nH]c(Br)nc2n(C)c1=O` as the molecule, how does the outcome read?
The outcome was “inactive”.

How did the outcome turn out when `C=CCN1C[C@H](C(=O)N(CCCN(C)C)C(=O)NCC)C[C@@H]2c3cccc4[nH]cc(c34)C[C@H]21` was run?
Its outcome is “inactive”.

`O=[N+]([O-])c1cncn1CCN1CCOCC1` was tested. Which outcome did it give?
Its outcome is “inactive”.

Which outcome does the source give for `CC(=O)OCC(=O)[C@@]1(OC(C)=O)[C@@H](C)C[C@H]2[C@@H]3C[C@H](F)C4=CC(=O)C=C[C@]4(C)[C@@]3(F)[C@@H](O)C[C@@]21C` here?
The outcome was “inactive”.

Which outcome does the source give for `CCCCCCCC/C=C/C(=O)O` here?
The outcome was “inactive”.

Which outcome does the source give for `CC(C)=CCC/C(C)=C/CO` here?
Its outcome is “inactive”.

For `CC(=O)CC/C=C(\C)CC/C=C(\C)CC/C=C(\C)CCC=C(C)C`, which outcome is on record?
Its outcome is “inactive”.

Which outcome does the source give for `CC(=O)[C@H]1CC[C@H]2[C@@H]3C[C@H](C)C4=CC(=O)CC[C@]4(C)[C@H]3[C@@H](O)C[C@]12C` here?
Its outcome is “inactive”.

For `CN(C)C(=O)Oc1ccc[n+](C)c1`, which outcome is on record?
The outcome was “inactive”.

`CCN(CC)CCNC(=O)c1ccc(N)cc1` was tested. Which outcome did it give?
The outcome was “inactive”.

How did the outcome turn out when `O=C(O)c1ccccc1-c1ccc(C(F)(F)F)cc1` was run?
The outcome was “inactive”.

`CCCCCCCCCCCCCCCC(=O)NCCO` was tested. Which outcome did it give?
The outcome was “inactive”.

Which outcome does the source give for `COc1c2occc2c(OC)c2c(=O)cc(C)oc12` here?
The outcome was “inactive”.

How did the outcome turn out when `Nc1c[n+](N2CCOCC2)no1` was run?
Its outcome is “inactive”.

`Nc1ccc(S(=O)(=O)Nc2ccccn2)cc1` was tested. Which outcome did it give?
Its outcome is “inactive”.

Which outcome does the source give for `Cc1c(C(=O)NCCO)[n+](=O)c2ccccc2n1[O-]` here?
Its outcome is “inactive”.

For `NCCCNCCSP(=O)(O)O`, which outcome is on record?
Its outcome is “inactive [at 9.27 µM]”.

With `O=c1cc[nH]c(=O)[nH]1` as the molecule, how does the outcome read?
The outcome was “inactive”.

Source: PubChem BioAssay (NCATS)
